LASV entry inh: blocks Lassa virus binding to or entry into cells | Potency, µM (top dose mostly 37.9 µM), actives largely listed as inhibitors | Lassa virus pseudotype entry inhibition, cell reporter | AID 540256 | actives 1.2% (n = 300,000); calls by dose curve; tested in HEK293 cells; further: nearly all actives have a fitted effect of over 50% in size
HCMV antiviral: human cytomegalovirus inhibition; HFF cells, HCMV-luciferase reporter, 72 h; stronger effect = lower value; activity change, negative = inhibition, % at 57.5 µM; actives 4.5% (n = 410,000); AID 1259415; in the data active means activity change below about -60%; inconclusive means no clear call, values can overlap the other calls; inactive means above about -39%
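Luciferase read-out from HCMV-luciferase-infected HFFs (MOI 1 PFU/cell) 72 h post infection at 37C; compounds added after 16 h cell attachment; activity normalized between buffer-only basal and Salinomycin (10uM) inhibitor controls.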
Pf growth 48h: P. falciparum growth inhibition at 48 hours (one generation). Potency, µM (top dose mostly 28.7 µM), actives largely listed as inhibitors. actives 5.9% (n = 310,000). P. falciparum luciferase growth in erythrocytes, 48 h
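First compound was added to culture medium, then infected red cells at 0.1% parasitemia and 2% hematocrit (final). After incubation at 37 C under 5% CO2, luciferase detection reagent was dispensed and light output recorded.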
HCV inh: HCV inhibition; actives 3.4% (n = 340,000); Huh7.5.1 HCVcc-Cre infection, luciferase reporter, 44 h; Potency, µM (top dose mostly 41.8 µM), usual class: inhibitors
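Compounds are dispensed onto cells plated 4 h earlier at 1,000 per well, with HCVcc-Cre virus (about 0.5 moi) added next. Following 44 h of culture, luminescent signal is measured for 15 sec after 15 min with substrate at room temperature.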
Pf growth 96h: P. falciparum growth inhibition at 96 hour, primary screen for plastid delayed-death inhibitors; P. falciparum luciferase reporter growth, 96 h; Potency, µM (highest dose often 28.7 µM), most hits filed as inhibitors; actives 6.9% (n = 320,000); AID 504834
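Two-generation exposure (96 h) targets delayed-death phenotype. Reporter parasites carrying integrated firefly luciferase, in red cells at 2% hematocrit and 0.05% parasitemia final, kept at 37 C, 5% CO2; luminescence loss indicates inhibition.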
Marburg entry inh: Marburg virus entry inhibition; Marburg virus pseudotyped entry inhibition, cell reporter; Potency, µM (doses to about 37.8 µM), actives largely listed as inhibitors; actives 1.8% (n = 300,000); calls by dose curve; tested in HEK293 cells
Each line names hits and unclear results; the compound was inactive in the other large screens; ! = not confirmed by another sample. A selection: hits, their analogues and other compounds. The true share with any hit is near 14%. Unless noted, the call rests on the fitted dose curve; in most records, active means well fitted inhibition curve with a large enough effect; inconclusive means small, poorly fitted or top-dose-only effect, or another doubt; inactive means no such curve, though single readings can be large or run the other way.

Nc1c(Cl)cc(C(=O)NC2CC2)cc1Cl	Marburg entry inh 11.2µM (no result: Pf growth 48h, Pf growth 96h)
Clc1ccc(-c2nc(NCCN3CCOCC3)c3ccccc3n2)cc1	Pf growth 48h inconclusive, HCV inh inconclusive, Marburg entry inh inconclusive
Clc1ccc(-c2c[n+]3c(n2-c2ccccc2)SCC3)cc1	HCMV antiviral inconclusive, Pf growth 48h 1.2µM, Pf growth 96h 0.17µM
CCOC(=O)/C(C#N)=C/c1ccc(-c2ccc(C)cc2)o1	none (no result: Pf growth 48h, HCV inh, Pf growth 96h, Marburg entry inh)
S=C(Nc1ccccc1Cl)NC1CCN(Cc2ccccc2)CC1	HCV inh inconclusive, Pf growth 96h inconclusive, Marburg entry inh inconclusive
Cc1cc(C)cc(Nc2cc(C(=O)NCCCN(C)C3CCCCC3)c3ccccc3n2)c1	HCMV antiviral -99, Marburg entry inh inconclusive (no result: Pf growth 48h, HCV inh, Pf growth 96h)
Cc1ccc2oc(-c3cccc(N)c3)nc2c1	LASV entry inh inconclusive, Marburg entry inh 13µM
CCCc1nnc(NC(=O)c2cn(CC)c3cc(N4CCN(C)CC4)c(F)cc3c2=O)s1	Pf growth 48h 0.37µM, Pf growth 96h 1.2µM (no result: LASV entry inh, Marburg entry inh)
O=C(CCN1C(=O)c2ccccc2S1(=O)=O)NCc1ccccc1Cl	none
COc1ccc(C(=O)Cn2cc[n+](C)c2)cc1	Pf growth 48h 11.7µM, HCV inh 11.2µM
CCCOC(=O)CSC1=C(C#N)C(c2ccccc2Cl)CC(=O)N1 (stereo not drawn)	HCV inh 32µM, Pf growth 96h inconclusive (no result: LASV entry inh, Pf growth 48h, Marburg entry inh)
COC(=O)c1cc(CNC(=O)c2sccc2-c2ccccc2)ccc1OC	HCV inh 11µM (no result: LASV entry inh, Marburg entry inh)
N#Cc1ccc(NC(=O)Cn2cnc(S(=O)(=O)N3CCc4ccccc43)c2)cc1	Pf growth 96h 11.7µM (no result: LASV entry inh, Marburg entry inh)
C[C@@H]1CN([C@@H](C)CO)C(=O)CCCn2nncc2CO[C@H]1CN(C)Cc1ccc(O)cc1	none (no result: LASV entry inh, Pf growth 48h, HCV inh, Pf growth 96h, Marburg entry inh)
Cc1cc(C)cc(C(=O)NC(CC(N)=O)c2ccc(N3CCN(c4ccccc4)CC3)c([N+](=O)[O-])c2)c1 (stereo not drawn)	none (no result: LASV entry inh, Marburg entry inh)
Cc1ccc(C(c2nnnn2CC2CCCO2)N2CCN(c3cccc(C)c3C)CC2)cc1 (stereo not drawn)	LASV entry inh inconclusive, Pf growth 48h 13.1µM, HCV inh 11.2µM!, Marburg entry inh inconclusive (no result: Pf growth 96h)
C[C@@H]1CN([C@H](C)CO)S(=O)(=O)c2ccc(Br)cc2O[C@@H]1CN(C)Cc1ccc(-c2ccccc2)cc1	none (no result: LASV entry inh, Pf growth 48h, HCV inh, Pf growth 96h, Marburg entry inh)
COc1ccc(C(CNC(=O)CCNC(=O)c2ccccc2Cl)N2CCCC2)cc1 (stereo not drawn)	Pf growth 96h inconclusive (no result: LASV entry inh, Marburg entry inh)
CC(C)CC(NC(=O)C(CO)NC(=O)C1CCC(=O)N1)C(N)=O (stereo not drawn)	Pf growth 96h 10µM, Marburg entry inh inconclusive
O=c1c2c3nc4ccccc4nc3n(-c3ccc4c(c3)OCCO4)c2ncn1CC1CCCO1 (stereo not drawn)	Pf growth 48h inconclusive (no result: LASV entry inh, HCMV antiviral, HCV inh, Marburg entry inh)
COc1ccc(-n2c(Cc3cccn3C)nnc2SCC(=O)Nc2ccccc2C)cc1	Pf growth 96h 6.57µM (no result: LASV entry inh, Pf growth 48h, Marburg entry inh)
O=S(=O)(NCC1CCCO1)c1ccc(-c2ccc(S(=O)(=O)NCC3CCCO3)cc2)cc1 (stereo not drawn)	HCMV antiviral -93, HCV inh inconclusive (no result: LASV entry inh)
O=C(Nc1ccc(C(=O)NCCCN2CCN(c3ccc(F)cc3)CC2)cc1)C1=CSCCO1	Pf growth 48h inconclusive, HCV inh inconclusive, Pf growth 96h 12µM (no result: LASV entry inh, Marburg entry inh)
Cc1ccc(C)c(Oc2coc3cc(OC(=O)c4cccs4)ccc3c2=O)c1	none (no result: Pf growth 48h, Pf growth 96h)
O=C(Cc1ccc2c(c1)CCCC2)Nc1ccccc1Br	LASV entry inh inconclusive, Pf growth 48h 3.7µM, Pf growth 96h 2.6µM
COc1cccc(C(=O)NCc2ccc3c(c2)OCO3)c1OC	Pf growth 96h inconclusive
O=C(c1ccc2ccccc2n1)N1CCN(c2ccccc2O)CC1	Pf growth 48h inconclusive, Pf growth 96h 13.1µM
[N-]=[N+]=NC1C[C@H](n2ccc(=O)[nH]c2=O)O[C@@H]1CO (stereo partly drawn)	HCMV antiviral -66
O=c1c2cc(F)ccc2sn1-c1ccccc1	Pf growth 48h 4.15µM, HCV inh inconclusive, Pf growth 96h 5.22µM (no result: LASV entry inh, Marburg entry inh)
COCC(=O)N1CCC(Oc2ccc(C(=O)NCc3cc(C)n(C)n3)cc2)CC1	Pf growth 96h inconclusive (no result: HCV inh)
COc1ccc2c(c1)sc1ncc(C(=O)NCc3ccc(OC(C)C)cc3)c(=O)n12	Marburg entry inh inconclusive (no result: LASV entry inh, Pf growth 48h, HCV inh, Pf growth 96h)
Cn1c(=O)oc2cc(S(=O)(=O)NCCC(=O)NCc3ccc(F)cc3)ccc21	Pf growth 96h 13µM
COc1ccc(Cn2c(O)cc(=O)[nH]c2=O)cc1	HCMV antiviral -87.8
Cc1ccc(C)c(N2CCN(C(=O)CCS(=O)(=O)c3ccc4c(c3)oc(=O)n4C)CC2)c1	Pf growth 48h inconclusive, Pf growth 96h inconclusive
N#Cc1c(Nc2ccc(Cl)cc2)s[nH]c1=O	HCMV antiviral -65.8
Cc1ccccc1NC(=S)NCc1ccc2[nH]c3c(c2c1)CCCC3	LASV entry inh inconclusive, HCMV antiviral inconclusive, HCV inh inconclusive, Pf growth 96h inconclusive, Marburg entry inh inconclusive
COc1cc(C(=O)N2CCCC(C)(C(=O)NS(=O)(=O)C3CC3)C2)cc(OC)c1OC (stereo not drawn)	none (no result: LASV entry inh, Pf growth 48h, HCV inh, Pf growth 96h, Marburg entry inh)
C/C(N)=C(/C#N)C(=O)CSc1nnc(SCc2ccc(Cl)cc2)s1	LASV entry inh inconclusive, HCMV antiviral -64.0, HCV inh inconclusive, Marburg entry inh inconclusive
COC(=O)/C=C1\OCc2c(F)cccc21	none (no result: LASV entry inh, Pf growth 48h, HCV inh, Pf growth 96h, Marburg entry inh)
COCCN1C(=O)C2=C(C1=O)C1N(C)c3ccccc3[C@@]13C[C@@H](CO)N(C(=O)CCC(=O)OC)C3=N2 (stereo partly drawn)	none (no result: LASV entry inh, HCMV antiviral, Pf growth 48h, HCV inh, Pf growth 96h)
CCS(=O)(=O)N1CC(=O)N(c2cc(Cl)ccc2C)C(C)(C(=O)NC2CCCCCC2)C1 (stereo not drawn)	HCMV antiviral inconclusive (no result: Pf growth 48h, HCV inh, Pf growth 96h, Marburg entry inh)
Cc1ccc2c(c1)CCCN2CC(=O)Nc1cc(S(=O)(=O)N2CCCC2)ccc1Cl	Pf growth 48h 10.4µM, HCV inh inconclusive, Pf growth 96h 4.65µM (no result: LASV entry inh, Marburg entry inh)
CCn1ncc(C2=NOC(C(=O)Nc3c(C)nn(Cc4ccc(F)cc4)c3C)C2)c1C (stereo not drawn)	HCMV antiviral -60.6, HCV inh inconclusive (no result: LASV entry inh, Pf growth 48h, Marburg entry inh)
CCOc1ccc2nc(NC3=NC(C)(C)C=C(C)N3)nc(C)c2c1	HCV inh inconclusive, Pf growth 96h inconclusive, Marburg entry inh inconclusive (no result: Pf growth 48h)
